This is part of a sample that, as a whole, favours compounds with a hit. Of some 83,000 tested, about 20% had one in any assay.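 Method: cells in 96-well plates; compound added at one concentration; 48 h incubation; percent growth measured; values under 10 scored active.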 A number with no mark means an inactive call. Calls of active or inactive are those of the source.

Growth data for 8 molecules are collected here from PubChem BioAssay (NCI).

Holding throughout (experiment): NCI-60 one-dose screen, 48 h (100 = growth as untreated, 0 = no growth, -100 = all killed)
Holding throughout (details): 10 µM unless noted

In experiment [1] the test system is DU-145 prostate.
Experiment [2] deals with K-562 leukemia.
Experiment [3] relates to MALME-3M melanoma.
Experiment [4] has as its system MDA-MB-231 breast.
Experiment [5] concerns RXF 393 renal.
Experiment [6] deals with SF-268 CNS.
The test system of experiment [7] is SF-295 CNS.
Experiment [8] deals with SF-539 CNS.
Experiment [9] relates to UACC-257 melanoma.
The test system of experiment [10] is M14 melanoma.
The test system of experiment [11] is HCT-15 colon.
Experiment [12] has as its system HT29 colon.
Experiment [13] deals with SNB-75 CNS.
The test system of experiment [14] is SNB-19 CNS.
For experiment [15], the system named is U251 CNS.
The subject of experiment [16] is PC-3 prostate.
The test system of experiment [17] is SK-MEL-5 melanoma.
Experiment [18] deals with UACC-62 melanoma.
For experiment [19], the system named is LOX IMVI melanoma.
For experiment [20], the system named is SK-MEL-28 melanoma.

As for `N#C/C(=C\c1ccc(-c2cccc(C(F)(F)F)c2)o1)c1ccccc1`, the growth in [1] is 102%; in [2], 87.1%; in experiment [3], 96.4%; in experiment [4] it was 74.4%; in experiment [5], 101%; in experiment [6], 107%. For the same molecule, the growth is 89.1% in experiment [7]; 95.6% in experiment [8]; 103% in experiment [9]; 84.5% in experiment [10]; 62.5% in experiment [11]; 86.3% in experiment [12]. Also, the growth is 85% in [13]; 99.1% in [14]; 100% in experiment [15]; 90.4% in experiment [16]; 92.6% in experiment [17]; 71.4% in experiment [18]. Moreover, in experiment [19], the growth is 86.5%.
As for `CCOC(=O)c1c(C)nc2c(c1N)CC(=O)N2Cc1ccc(OC)cc1`, the growth in experiment [1] is 47.4%; in experiment [2], 99.8%; in [3] it was 33.6%; in experiment [4], 19.6%; in [5], 37.7%; in experiment [6], 4.12% (active). Besides, the growth in experiment [7] is 28.5%; in experiment [8], 26.4%; in [9], 49.4%; in [10], 86.8%; in experiment [11] it was 55.6%; in [12], 38.4%. For the same molecule, the growth in experiment [13] was -5.39% (active); in [14], 4.6% (active); in experiment [15], 4.05% (active); in experiment [16], 43%; in [17], 53.7%; in experiment [18] it was 25.7%. For the same molecule, in [19], the growth is 75.9%.
`O=S1(=O)C=C(c2ccccc2)C(c2ccccc2)=C1`: the growth in experiment [1] is 9.89% (active); in [2] it was 4.11% (active); in experiment [3] it was -32.6% (active); in experiment [4] it was 11%; in experiment [5] it was -86.8% (active); in experiment [6] it was 3.46% (active). Further, the growth was 73.5% in [7]; 9.24% (active) in [8]; 2.35% (active) in experiment [9]; 12.1% in [10]; -6.66% (active) in experiment [11]; -34.3% (active) in experiment [12]. In addition, the growth in experiment [13] is 50%; in [14] it was 76.6%; in experiment [15], 14.8%; in experiment [16] it was 39.6%; in experiment [17] it was 27.4%; in experiment [18], 5.7% (active). Further, the growth in experiment [19] is -69.4% (active).
With `CCN(CC)Cc1cc(Nc2ccnc3cc(Cl)ccc23)ccc1O`, the growth in [1] is 97.4%; in experiment [2] it was 87.1%; in experiment [3], 104%; in experiment [4] it was 72.3%; in [5], 97.4%; in experiment [6], 77.8%. In addition, the growth in [7] was 93.4%; in experiment [8], 85.6%; in experiment [9], 112%; in experiment [10], 91.2%; in experiment [11], 68%; in [12], 81.2%. Besides, the growth in [13] is 83.4%; in experiment [14], 88.7%; in [15], 89.4%; in experiment [16] it was 93.2%; in experiment [17], 96.7%; in [18], 92.7%. Besides, the growth in [19] was 85.8%.
As for `O=C1c2ccccc2C(=O)c2c1cc1c(c2[N+](=O)[O-])OCO1`, the growth in experiment [1] is 17.8%; in experiment [2], 10.5%; in experiment [3], 85%; in [4], 11.3%; in [5], -63.5% (active); in [6], 5.31% (active). The growth in experiment [7] is 10.6%; in experiment [8] it was 21.3%; in experiment [9], 82.3%; in [10] it was 73.5%; in [11], 13.7%; in experiment [12], 32.5%. The growth in experiment [13] is -13.4% (active); in experiment [14], 21.7%; in [15], -13.3% (active); in experiment [16], -3.71% (active); in experiment [17] it was 80%; in [18], 15.2%. The growth in experiment [19] is 2.79% (active).
As to `O=C(CN1CCCCCC1)Nc1nc2ccc(NCc3ccc(Cl)cc3)cc2s1`, the growth in experiment [1] is 101%; in experiment [2], 87.9%; in experiment [3], 98.1%; in [4] it was 97.3%; in [5], 99.2%; in experiment [6] it was 99.9%. In addition, the growth is 95.9% in experiment [7]; 94.8% in [8]; 100% in [9]; 99.3% in experiment [10]; 99.2% in experiment [11]; 95.7% in [12]. For the same molecule, the growth is 94.2% in experiment [13]; 95.8% in experiment [14]; 95.8% in experiment [15]; 84.3% in experiment [16]; 98.4% in experiment [17]; 88.5% in [18]. In addition, the growth in [19] was 96.7%.
For the molecule `CN(C)S(=O)(=O)Oc1ccc(-c2sc3cc(OS(=O)(=O)N(C)C)ccc3c2C(=O)c2ccc(OCCN3CCCCC3)cc2)cc1`, the growth in experiment [1] is 63.4%; in experiment [2], -8.94% (active); in experiment [3], 17.7%; in experiment [4] it was 77.5%; in experiment [5], 26.8%; in experiment [6], 42.1%. Besides, the growth in experiment [7] is 48.6%; in experiment [8], 52.2%; in experiment [9], -17.5% (active); in experiment [10] it was 2.03% (active); in [11], 34.2%; in experiment [12], 8.75% (active). In addition, the growth was 61.5% in experiment [13]; 58.2% in experiment [14]; 18.6% in [15]; 53.6% in [16]; 67.5% in experiment [17]; 47.3% in experiment [18]. The growth is 32.7% in experiment [19] and 57.2% in [20].
As to `O=C1/C(=C/c2ccc(F)cc2)CN(C(=O)C(Cl)Cl)C/C1=C\c1ccc(F)cc1`, the growth in experiment [1] was -96.5% (active); in experiment [2] it was -6.01% (active); in [3], -34.9% (active); in experiment [4], -39.8% (active); in experiment [5], -91.8% (active); in experiment [6] it was -30.9% (active). Moreover, the growth in [7] is -75.9% (active); in [8], -97% (active); in [9], -43.3% (active); in experiment [10], -68.5% (active); in [11], -57.9% (active); in experiment [12], -24.7% (active). The growth in [13] is -61.2% (active); in experiment [14] it was -87% (active); in experiment [15] it was -95.5% (active); in experiment [16], -74.3% (active); in experiment [17] it was -64.9% (active); in experiment [18], -61.1% (active). Further, in experiment [19], the growth is -90.2% (active).
